Several values for one entry are separate records, joined by “and”; a condition that tells them apart may be missing. Equal values may be shown once. Among all 360,000 compounds or so, about 2,100 (0.58%) were called active.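 How the source made its calls: active means inhibition above a per-plate cutoff, the mean of that plate's test compounds plus 3 SD (cut at about 27% in these data); inactive means the rest.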 The list comes from a sample in which actives are over-represented; it also holds similar structures and randomly drawn compounds. Some compounds were tested as several samples or in several runs, with calls that do not always agree.
Biological target: Muscarinic acetylcholine receptor M5 (Homo sapiens) (UniProt P08912)
Sequence (P08912 whole entry, looked up): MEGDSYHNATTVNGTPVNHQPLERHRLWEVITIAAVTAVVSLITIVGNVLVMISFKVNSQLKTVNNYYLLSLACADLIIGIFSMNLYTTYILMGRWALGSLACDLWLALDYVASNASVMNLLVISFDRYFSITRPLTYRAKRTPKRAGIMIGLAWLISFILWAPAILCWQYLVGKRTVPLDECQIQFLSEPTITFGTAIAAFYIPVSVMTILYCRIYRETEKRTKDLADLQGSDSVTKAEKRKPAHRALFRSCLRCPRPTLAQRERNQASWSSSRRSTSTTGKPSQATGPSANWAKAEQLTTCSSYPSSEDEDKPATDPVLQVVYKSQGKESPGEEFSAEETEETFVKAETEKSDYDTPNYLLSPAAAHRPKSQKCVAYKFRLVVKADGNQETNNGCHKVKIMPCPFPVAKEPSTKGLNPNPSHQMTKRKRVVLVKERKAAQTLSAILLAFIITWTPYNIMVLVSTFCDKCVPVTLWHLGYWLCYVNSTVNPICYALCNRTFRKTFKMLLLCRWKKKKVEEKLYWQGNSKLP
Assay: CHRM5 blockers of acetylcholine calcium response – CHO cells, Fluo-8 calcium fluorescence, primary screen (AID 624040);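 further: 0% = acetylcholine EC80 with DMSO and 100% = DMSO without agonist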
Settings: CHO-hM5 cells, ACh EC80, at 3 µM, stronger effect = higher value

Row | Compound | inhibition
1 | Cc1cccc(C(=O)NCC(=O)OCC(=O)N(C)CC(=O)Nc2ccccc2Cl)c1 | 9.75% (inactive)
2 | COc1ccc(C(=O)NC2CC2)cc1OC1CCN(C/C=C/c2ccccc2)CC1 | 3.15% (inactive)
3 | CCOc1ccc2[nH]c(=O)c(CN(CCCO)S(=O)(=O)c3ccc(F)cc3)cc2c1 | 11.3% (inactive)
4 | Cc1cn([C@H]2C[C@H](O)[C@@H](/C=C/C(=O)NCCCc3ccccc3)O2)c(=O)[nH]c1=O | 6.27% (inactive)
5 | Cc1cc(C)c(OCC(=O)N(Cc2cccs2)C2CCS(=O)(=O)C2)c(C)c1 (stereo unspecified) | 5.07% (inactive)
6 | COc1cccc(-n2c(N)cc(=O)nc2SCC(=O)Nc2cc(C)on2)c1 | -11.3% (inactive)
7 | CC(NC(=O)c1ccc(Cl)cc1)C(=O)N1CCCCC1 (stereo unspecified) | -2.56% (inactive)
8 | CCC(C(=O)Nc1ccc(C(C)C)cc1)c1ccccc1 (stereo unspecified) | 19.2% (inactive)
9 | O=C(NCC(=O)N1CCC2(CC1)NCCc1[nH]cnc12)c1ccc(Br)cc1 | -15.5% (inactive)
10 | CCn1c(N)c(Br)c(=O)[nH]c1=O | -11.1% (inactive)
11 | COc1cc(NC(=O)c2ccccc2NS(=O)(=O)c2ccc(Cl)s2)cc(OC)c1 | 14.3% (inactive)
12 | O=C(c1cc(COc2c(F)cccc2F)on1)N1CCSCC1 | -3.86% (inactive)
13 | O=C(COC(=O)c1ccc(N2CCCC2=O)cc1)c1ccc(OC(F)F)cc1 | 6.05% (inactive)
14 | COc1ccccc1C(CNC(=O)c1cccc(NS(=O)(=O)c2ccc(Br)cc2)c1)N(C)C (stereo unspecified) | 93.8% (active)
15 | N#CC1(Nc2ccc(-c3ccc(Cl)cc3)cc2)CCCC1 | 16.1% (inactive)
16 | CCCCCCCCCCOC(=O)Cn1c(COc2cccc(OC)c2)[n+](C)c2ccccc21 | 31% (active)
17 | N#CC1(Nc2ccc3c4c(cccc24)CC3)CCCCC1 | 40.5% (active)
18 | Cc1nnc(SCCCCSc2nnc(C)c(=O)[nH]2)[nH]c1=O | -7.67% (inactive)
19 | CCOC(=O)CCP(=O)(O)C(O)(c1ccccc1)c1ccccc1 | -4.02% (inactive)
20 | N#C/C(=C\c1ccc(N2CCOCC2)o1)C(=O)N1CCOCC1 | 0.08% (inactive)
21 | O=C(NCc1ccco1)C(c1ccncc1)N(C(=O)Cn1nnc2ccccc21)c1ccccc1 (stereo unspecified) | 9.94% (inactive)
22 | N=c1n(Cc2ccc(Cl)cc2)c2ccccc2n1CC(O)c1ccco1 (stereo unspecified) | 2.61% (inactive)
23 | Cc1cccc2cc3c(N)c(C(=O)N4CCCc5ccccc54)sc3nc12 | 28.3% (active)

Row | Compound | inhibition
24 | O=S(=O)(NCCc1ccc(Cl)cc1)c1cccs1 | 2.77% (inactive)
25 | O=C(COC(=O)c1cccnc1Cl)Nc1ccc(S(=O)(=O)N2CCOCC2)cc1 | 13.3% (inactive)
26 | COc1ccccc1CNC(=O)COn1nnc2ccc(S(=O)(=O)N3CCOCC3)cc21 | 4.42% (inactive)
27 | O=C(CCCN=C1NS(=O)(=O)c2ccccc21)OCC(=O)c1ccc(F)c(F)c1 | 7.17% (inactive)
28 | CCOC(=O)c1cccnc1NC(=O)c1ccncc1 | 4.86% (inactive)
29 | CN/C(=C\[N+](=O)[O-])NCCSCc1csc(CN(C)C)n1 | 4.23% (inactive)
30 | CSc1ncccc1C(=O)OCC(=O)N1CCOCC1 | -6.57% (inactive)
31 | CCC(=O)N1CCN=C1SCc1ccc(F)cc1 | 5.93% (inactive)
32 | Cc1ccc(S(=O)(=O)N2CCC(C(=O)N3CCCCCCC3)CC2)cc1 | 1.57% (inactive)
33 | CCCCCc1c(-c2ccc(OC)c(OC)c2)ncn1CCc1ccccc1OC | 15.1% (inactive)
34 | NC1=NC[C@@H](Cc2ccc(O)cc2)N1CC1CCCCC1 | 9.28% (inactive)
35 | C=CCN(c1ccccc1C(=O)NCC(=O)OCC)S(=O)(=O)c1ccc(C)cc1 | 3.91% (inactive)
36 | CN(C)CC/C=C1\c2ccccc2CSc2ccccc21 | 99.1% (active)
37 | CCCCN(C)Cc1c(C)[nH]c2ccc(Cl)cc2c1=O | -2.11% (inactive)
38 | Cc1cc(C(=O)N2CCN(c3ccccn3)CC2)c(C)o1 | -9.14% (inactive)
39 | c1ccc2cc3[nH]c(CN4CCCCC4)nc3cc2c1 | 7.88% (inactive)
40 | O=C(CSc1nccn1-c1cccc(F)c1)NC1CCCC1 | 0.21% (inactive)
41 | CC(C)CC(=O)NC(=S)NNC(=O)c1cccc([N+](=O)[O-])c1 | 32.7% (active)
42 | CC(Sc1nn(-c2ccc(Cl)cc2)c(=S)s1)C(=O)NCC1CCCO1 (stereo unspecified) | -4.62% (inactive)
43 | COc1cc(C(=O)N2CCOC23CCN(Cc2ccccc2)CC3)cc(OC)c1OC | 4.88% (inactive)
44 | COc1ccc(S(=O)(=O)N(C)CC(=O)NCCCN2CCOCC2)cc1Cl | 8.37% (inactive)
45 | COCCNC(=O)C1(C)CCCN(Cc2cccc(F)c2)C1 (stereo unspecified) | 4.07% (inactive)
46 | COc1ccc(NC(=O)c2sccc2SCC#N)cc1 | 2.72% (inactive)

Row | Compound | inhibition
47 | CSCCC(NS(=O)(=O)c1ccc(C)cc1)C(=O)NCCc1c[nH]c2ccccc12 (stereo unspecified) | 2.39% (inactive)
48 | Cc1cc(N2CCCC2)ccc1NC(=O)COc1ccc(Cl)cc1 | -1.18% (inactive)
49 | COc1ccc2c(c1)[C@H]1[C@H](CO2)[C@H](c2ccccc2)[C@]2(C)C(=O)Nc3cc(F)c(F)cc3C(=O)N12 | 11.7% (inactive)
50 | Cc1ccc(NC(=O)CN(C)CC(=O)Nc2cccc(F)c2)cc1[N+](=O)[O-] | 35.5% (active)
51 | COC(=O)c1ccccc1NC(=O)CN(Cc1ccccc1)S(C)(=O)=O | -12.2% (inactive)
52 | O=C(c1ccc(N2CCCC2=O)cc1)N1CCN(c2ccc(C(F)(F)F)cc2[N+](=O)[O-])CC1 | 29.3% (active)
53 | COc1ccc(CN2CC(C(=O)NC3CCCCC3)CC2=O)cc1 (stereo unspecified) | -0.55% (inactive)
54 | O=C(Nc1ccc(OC(F)(F)F)cc1)c1ccc2c(c1)no[n+]2[O-] | 28.2% (active)
55 | CCN(CC)CCC(c1ccc2c(c1)OCO2)c1c(OC)cc(OC)c2c(-c3ccccc3)cc(=O)oc12 (stereo unspecified) | 7.48% (inactive)
56 | COc1ccc(S(=O)(=O)N2CCCC(C(=O)N3CCN(C)CC3)C2)cc1C (stereo unspecified) | 10.1% (inactive)
57 | CC(=O)N1CC(C)c2scc(C)[n+]2-c2ccccc21 (stereo unspecified) | -1.76% (inactive)
58 | CC(=O)c1ccc(S(=O)(=O)Nc2ccc(C(=O)NCC(c3ccccc3)N(C)C)cc2)cc1 (stereo unspecified) | 0.82% (inactive)
59 | O=C(CCc1nnc2ccc(NCc3ccccc3Cl)nn12)NCC1CCN(C2CCCC2)C1 (stereo unspecified) | 1.64% (inactive)
60 | C=CCC(NC(=O)Cc1ccccc1)C(=O)NCCC (stereo unspecified) | -3.26% (inactive)
61 | CC(C)(C)NCc1cc(Br)ccc1OC1CCCC1 | -2.57% (inactive)
62 | COc1cc(C(CCN2CCN(c3ccccc3)CC2)c2c(OC)cc(OC)c3ccc(=O)oc23)cc(OC)c1OC (stereo unspecified) | 17% (inactive)
63 | Cc1ccc(C23CC4CC(CC(C(=O)NCC(=O)O)(C4)C2)C3)cc1 | 6.84% (inactive)
64 | Cc1ccc(C(=O)N/C(=C/c2ccco2)C(=O)NCCc2c[nH]c3ccccc23)cc1C | 0.84% (inactive)
65 | COc1ccc2[nH]c(=O)c(CN(Cc3cccnc3)S(=O)(=O)c3ccccc3F)cc2c1 | 27.3% (active)
66 | CCCCn1nnnc1C(c1ccccc1)N1CCN(c2ccccc2OC)CC1 (stereo unspecified) | 2.03% (inactive)
67 | Cc1ccc(S(=O)(=O)NCCC(=O)NC2CCN(Cc3ccccc3)CC2)cc1 | 6.57% (inactive)
68 | O=S1(=O)CC/C(=N\Nc2ccc(F)cc2)c2ccsc21 | -3.05% (inactive)
69 | COc1cc(C(=O)NCc2ccc(-n3cccc3)cc2)cc(OC)c1OC | 21.1% (inactive)

Row | Compound | inhibition
70 | CCN1CCN(c2ccc([N+](=O)[O-])cc2C(=O)c2ccc(Cl)cc2)CC1 | 78.8% (active)
71 | Cc1c(-c2ccccc2)nc(N)c(C#N)c1-c1cccs1 | 8.1% (inactive)
72 | CCC(C(=O)NC1CCCC1)N(C(=O)c1snc(C(N)=O)c1N)c1ccc2c(c1)OCCO2 (stereo unspecified) | -5.82% (inactive)
73 | CCCCCC(O)(CCN1CCCCC1)c1ccccc1 (stereo unspecified) | 98.2% (active)
74 | C[C@H](NS(=O)(=O)c1ccc(Cl)cc1)C(=O)OCC(=O)N1CCOCC1 | 14.1% (inactive)
75 | CO/N=C(\C(=O)N[C@@H]1C(=O)N2C(C(=O)O)=C(COC(C)=O)CS[C@H]12)c1csc(N)n1 (stereo in doubt) | 0.17% (inactive) and 51.3% (active) and 30.6% (active)
76 | Cc1cc2oc(=O)cc(CN3CCN(S(=O)(=O)c4cccs4)CC3)c2cc1C(C)C | 6.3% (inactive)
77 | O=C(NCc1ccccc1)C1=C[C@H](C2CC2)C[C@H](OCc2ccc(CO)cc2)O1 | 8.59% (inactive)
78 | CN1CCN(C(=O)N2c3ccccc3CCc3ccccc32)CC1 | 98.8% (active)
79 | Cc1ccc(OCc2cc(C(=O)N(C)CCn3ccnc3C)no2)cc1C | -4.53% (inactive)
80 | COc1ccc(C)cc1NC(=O)C(OC(=O)c1cccc(S(=O)(=O)N(C)c2ccccc2)c1)c1ccccc1 (stereo unspecified) | -1.67% (inactive)
81 | COc1ccc(OCC(O)CNC(=O)Nc2ccc(Cl)cc2)cc1 (stereo unspecified) | 12.7% (inactive)
82 | CCN1CCN(C(=O)/C=C\C(=O)O)CC1 | 2.54% (inactive)
83 | Nc1c(C(=O)c2cccs2)sc2nsc(SCCN3CCCCC3)c12 | 47.4% (active)
84 | O=C(NCc1cccnc1)c1nc(-c2cccs2)no1 | 5.2% (inactive)
85 | NC(=O)C1(N2CCCCC2)CCN(C2CC(=O)N(Cc3ccc(N4CCCC4=O)cc3)C2=O)CC1 (stereo unspecified) | -5.49% (inactive)
86 | O=C(Oc1ccc(-c2nnco2)cc1)c1ccc(F)c(S(=O)(=O)N2CCOCC2)c1 | 27.2% (active)
87 | CCOc1ncccc1C(=O)OCC(=O)NC1CC1 | 10.6% (inactive)
88 | C=CCCN(Cc1ccccc1)S(=O)(=O)c1ccccc1Br | 13.3% (inactive)
89 | CCOc1ccc(OCc2ccc(C(=O)N(C)c3ccccc3)o2)cc1 | 8.29% (inactive)
90 | CC(=O)N1CCCc2cc(S(=O)(=O)N3CCCC(C(=O)N4CCN(c5cccc(Cl)c5)CC4)C3)ccc21 (stereo unspecified) | 39.3% (active)
91 | CCOC(=O)c1ccc(N=C2SC(C(=O)NC)CC(=O)N2CCc2ccccc2)cc1 (stereo unspecified) | 3.02% (inactive)
